These results are taken from PubChem BioAssay (NCI).

About 79,000 compounds went through this panel and 15% of them were active in at least one assay; those are over-represented in the sample as a whole. Calls of active or inactive are those of the source. No stated cut-off is given here; in the data, active means growth inhibition above about 70%; inactive means the rest.

The nature of one experiment: NCI Yeast Anticancer Drug Screen. Data for the rad50 strain (AID 155).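 Further: 0% = growth of vehicle-only cultures of the same strain.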 Conditions: S. cerevisiae rad50 strain growth inhibition; at 50.0 µM; active compounds read high. Summed up: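 Readout: growth inhibition relative to vehicle-treated cultures. Compound exposure was carried out in a genetically defined yeast strain deficient in DNA damage repair.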
As to `O=C(O)C(C1=CCCCC1)C1(O)CCCCC1` (stereo not given), the growth inhibition is -9.15% (inactive).
For `CC(=O)Nc1ccc(I)cc1`, the growth inhibition is 40.7% (inactive).
With `NC(=O)c1cccc[n+]1[O-]`, the growth inhibition is -6.25% (inactive).
Same read-out and setting: the figure for `COc1ccc(N=Cc2ccc(N(CCC#N)S(=O)(=O)c3ccccc3)cc2)cc1` is 0.2% (inactive).
For the molecule `Cc1c(-c2ccccc2)c(=O)oc2ccc(Cl)cc12`, the growth inhibition is -34% (inactive).
On to `CC1=CC(=O)N2[C@H](OC[C@@H]2C(C)C)O1`, for which the growth inhibition is 6.4% (inactive).
With `CN(C)c1nc2nc[nH]c2c(=S)n1C`, the growth inhibition is 7.45% (inactive).
On the same count and under the same terms, the figure for `CC(C)(C)OC(=O)NC1CCCCC1NC(=O)C(=O)NC1CCCCC1NC(=O)OC(C)(C)C` (stereo not given) is -17.1% (inactive); for `O=C(Cc1cc2c(cc1[N+](=O)[O-])OCO2)c1c[nH]c2ccc(Br)cc12` it is 6.45% (inactive).
With `COCC(=O)C(C(C)=O)C(c1ccncc1)C(C(C)=O)C(=O)COC` (stereo not given), the growth inhibition is -7.75% (inactive).
`O=C(NC/C(Cl)=C/Cl)Nc1cccc2c1CCCC2`: the growth inhibition was -5.5% (inactive).
For `Cn1c(=O)c2c(nc(C3CC3)n2C)n(C)c1=O`, the growth inhibition was -1.15% (inactive).
Turning to `COCc1ccccc1P(c1ccccc1COC)c1ccccc1COC`, the growth inhibition was 31% (inactive).
`Oc1ccc(Cl)cc1C=Nc1cnc2ccccc2c1`: the growth inhibition is -14.6% (inactive).
Same read-out and setting: next, `CCOC(OCC)n1ncnc1NC(=S)NCc1ccccc1`: -15.4% (inactive); `CC(=O)Nc1cc2cc(NC=C(C#N)C#N)ccc2oc1=O`: -1.8% (inactive); `CCOC(=O)/C(C#N)=C/N=c1ccccn1C`: 5.1% (inactive).
`CC(C)=NNC(=O)Nc1cccc(C)c1C`: the growth inhibition is 9.35% (inactive).
Turning to `COc1cc(-c2c3c(cc4c2OCO4)CC(O)C(C(=O)O)C3)cc(OC)c1OC` (stereo not given), the growth inhibition is 40.9% (inactive).
Take `O=C1CCC([N+](=O)[O-])C(c2ccccc2Cl)N1` (stereo not given): the growth inhibition is 10.7% (inactive).
Still for that read-out and setting: the figure for `COC(=O)CCSc1ccccc1` is 0.55% (inactive).
With `Cc1cc(C)cc(C(=O)NCc2ccc[n+]([O-])c2)c1`, the growth inhibition was -10.3% (inactive).
With `Nc1ncccc1C(=O)O`, the growth inhibition is 2.55% (inactive).
In the case of `O=C1c2ccccc2Cc2ccccc21`, the growth inhibition is 3.5% (inactive).
Still for that read-out and setting: next, `O=C(O)CCn1ccc2ccccc21`: 3.65% (inactive).
Consider `CCCCCCCCC1C(CCCCCCCC(=O)N(CC)CCCOCC)C2(Cl)C(Cl)=C(Cl)C1(Cl)C2(Cl)Cl` (stereo not given), for which the growth inhibition was 3.45% (inactive).
Turning to `Cc1cnc2[nH]c(-c3ccccc3)cc(=O)c2c1`, the growth inhibition is -6.7% (inactive).
As for `COc1ccc(CSC(=S)Nc2ccc(N=Nc3ccccc3)cc2)cc1`, the growth inhibition is 33.7% (inactive).
`O=P(OCCCl)(OCCCl)C(c1ccccc1)(c1ccccc1)c1ccccc1`: the growth inhibition is 63.4% (inactive).
On the same count and under the same terms, next, `CC(=O)c1ccncc1`: -38.2% (inactive); `CCOc1ccccc1NC(=O)C(=O)Cc1nc2ccccc2s1`: -2.65% (inactive); `CC1CCCC(C)(C)/C1=N/O` (stereo not given): 16.1% (inactive).
The same measure, in the same setting: the figure for `O=[N+]([O-])c1ccc(S(=O)(=O)c2ccc(NCN3CCCCC3)cc2)cc1` is 25.1% (inactive).
Still for that read-out and setting: the figure for `CN(N)C(=O)Nc1ccc([N+](=O)[O-])cc1` is 16.4% (inactive); for `CN(C)CCC1(C2=CCCC2)CC/C(=C\c2ccc3c(c2)OCO3)C1=O` (stereo not given) it is 4.85% (inactive).
Consider `CC(=O)NNC(=S)/N=C\c1c(O)c2ccccc2oc1=O`, for which the growth inhibition was -50.5% (inactive).
For the molecule `NC(Cc1ccccc1)C(=O)Nc1cccnc1` (stereo not given), the growth inhibition is -17.4% (inactive).
For the molecule `CCN(CC)CCCC(C)Nc1cc(C)c2nc(C)cc(C)c2c1C` (stereo not given), the growth inhibition was -22.1% (inactive).
As to `CCCCCCCCCCCCCC/C=N/Nc1ccc([N+](=O)[O-])cc1[N+](=O)[O-]`, the growth inhibition is 21.3% (inactive).
`C/C(=C/C(C)C)C(C)(C#N)C(N)=O` (stereo not given): the growth inhibition was 8.75% (inactive).

A further experiment in a line: NCI Yeast Anticancer Drug Screen. Data for the mec2-1 strain (AID 157). Conditions: S. cerevisiae mec2-1 strain, at 50.0 µM, active compounds read high. Summed up:
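Yeast mec2-1 mutant treated with compound. Readout: growth inhibition vs vehicle controls.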
As for `O=C(O)C(C1=CCCCC1)C1(O)CCCCC1` (stereo not given), the growth inhibition was -5.45% (inactive).
On the same count and under the same terms, the figure for `CC(=O)Nc1ccc(I)cc1` is 3.2% (inactive); for `NC(=O)c1cccc[n+]1[O-]` it is 7.25% (inactive); for `COc1ccc(N=Cc2ccc(N(CCC#N)S(=O)(=O)c3ccccc3)cc2)cc1` it is -13.3% (inactive).
For the molecule `Cc1c(-c2ccccc2)c(=O)oc2ccc(Cl)cc12`, the growth inhibition was -8.5% (inactive).
With `CC1=CC(=O)N2[C@H](OC[C@@H]2C(C)C)O1`, the growth inhibition was -2.35% (inactive).
For `CN(C)c1nc2nc[nH]c2c(=S)n1C`, the growth inhibition is 6% (inactive).
In the case of `CC(C)(C)OC(=O)NC1CCCCC1NC(=O)C(=O)NC1CCCCC1NC(=O)OC(C)(C)C` (stereo not given), the growth inhibition was -18.7% (inactive).
Take `O=C(Cc1cc2c(cc1[N+](=O)[O-])OCO2)c1c[nH]c2ccc(Br)cc12`: the growth inhibition is -3.9% (inactive).
Regarding `COCC(=O)C(C(C)=O)C(c1ccncc1)C(C(C)=O)C(=O)COC` (stereo not given), the growth inhibition was 14.9% (inactive).
For `O=C(NC/C(Cl)=C/Cl)Nc1cccc2c1CCCC2`, the growth inhibition was -13.2% (inactive).
For the molecule `Cn1c(=O)c2c(nc(C3CC3)n2C)n(C)c1=O`, the growth inhibition was -0.6% (inactive).
Turning to `COCc1ccccc1P(c1ccccc1COC)c1ccccc1COC`, the growth inhibition was 18.9% (inactive).
The same measure, in the same setting: next, `Oc1ccc(Cl)cc1C=Nc1cnc2ccccc2c1`: 24.9% (inactive).
Still for that read-out and setting: next, `CCOC(OCC)n1ncnc1NC(=S)NCc1ccccc1`: -23.6% (inactive); `CC(=O)Nc1cc2cc(NC=C(C#N)C#N)ccc2oc1=O`: -27.3% (inactive); `CCOC(=O)/C(C#N)=C/N=c1ccccn1C`: -7.95% (inactive).
As to `CC(C)=NNC(=O)Nc1cccc(C)c1C`, the growth inhibition was 15.2% (inactive).
`COc1cc(-c2c3c(cc4c2OCO4)CC(O)C(C(=O)O)C3)cc(OC)c1OC` (stereo not given): the growth inhibition was -2.6% (inactive).
For the molecule `O=C1CCC([N+](=O)[O-])C(c2ccccc2Cl)N1` (stereo not given), the growth inhibition is -15.9% (inactive).
With `COC(=O)CCSc1ccccc1`, the growth inhibition is -12% (inactive).
As for `Cc1cc(C)cc(C(=O)NCc2ccc[n+]([O-])c2)c1`, the growth inhibition is -5.6% (inactive).
On to `Nc1ncccc1C(=O)O`, for which the growth inhibition is -1.05% (inactive).
In the case of `O=C1c2ccccc2Cc2ccccc21`, the growth inhibition is 7.75% (inactive).
Regarding `O=C(O)CCn1ccc2ccccc21`, the growth inhibition was -0.55% (inactive).
In the case of `CCCCCCCCC1C(CCCCCCCC(=O)N(CC)CCCOCC)C2(Cl)C(Cl)=C(Cl)C1(Cl)C2(Cl)Cl` (stereo not given), the growth inhibition was 4.65% (inactive).
As for `Cc1cnc2[nH]c(-c3ccccc3)cc(=O)c2c1`, the growth inhibition is -12.6% (inactive).
As for `COc1ccc(CSC(=S)Nc2ccc(N=Nc3ccccc3)cc2)cc1`, the growth inhibition is 11.6% (inactive).
Consider `O=P(OCCCl)(OCCCl)C(c1ccccc1)(c1ccccc1)c1ccccc1`, for which the growth inhibition is 35.7% (inactive).
The same measure, in the same setting: the figure for `CC(=O)c1ccncc1` is -0.7% (inactive); for `CCOc1ccccc1NC(=O)C(=O)Cc1nc2ccccc2s1` it is 6.1% (inactive).
Turning to `CC1CCCC(C)(C)/C1=N/O` (stereo not given), the growth inhibition was 20.2% (inactive).
As to `O=[N+]([O-])c1ccc(S(=O)(=O)c2ccc(NCN3CCCCC3)cc2)cc1`, the growth inhibition is 6.2% (inactive).
Still for that read-out and setting: next, `CN(N)C(=O)Nc1ccc([N+](=O)[O-])cc1`: 5.65% (inactive).
In the case of `CN(C)CCC1(C2=CCCC2)CC/C(=C\c2ccc3c(c2)OCO3)C1=O` (stereo not given), the growth inhibition was -13.7% (inactive).
Still for that read-out and setting: the figure for `CC(=O)NNC(=S)/N=C\c1c(O)c2ccccc2oc1=O` is -45.6% (inactive); for `NC(Cc1ccccc1)C(=O)Nc1cccnc1` (stereo not given) it is 15.2% (inactive); for `CCN(CC)CCCC(C)Nc1cc(C)c2nc(C)cc(C)c2c1C` (stereo not given) it is 9.45% (inactive).
Regarding `CCCCCCCCCCCCCC/C=N/Nc1ccc([N+](=O)[O-])cc1[N+](=O)[O-]`, the growth inhibition is 24% (inactive).
For the molecule `C/C(=C/C(C)C)C(C)(C#N)C(N)=O` (stereo not given), the growth inhibition was 5.8% (inactive).
